Assay results from PubChem BioAssay.
Active and inactive are the calls of the source. Unless noted, the rule behind the calls is not given here.

Legend:
[1] = system: Wnt5a (protein binding on small-molecule microarray); test: small molecules binding Wnt5a protein – biophysical, small-molecule microarray, 635/667 nm fluorescence, primary screen (AID 1142); settings: 635 nm fluorescence, higher = more signal;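 note: fluorescence read at 667 nm with signal to noise per printed feature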
[2] = ATP-based viability of Huh7 replicon cells – cell-based, CellTiter-Glo luminescence, basal, 48 h, cytotoxicity control for HCV replication inhibitor project, primary screen (AID 1143); settings: higher = more signal, called active from +8 up or from −8 down;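 note: Huh7 hepatoma cells carrying a hepatitis C replication reporter with no stimulus; test concentration not given here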
[3] = Pseudomonas biofilm growth suppression – PAO1 strain, BacTiter-Glo luminescence, LB-PBS, primary screen (AID 1144); settings: P. aeruginosa PAO1 biofilm, 12 h, higher = more signal
[4] = basal CRE-LacZ reporter activity in PC12 – cell-based, unstimulated, primary screen (AID 1145); settings: no forskolin, luminescence, 4.5 h, higher = more signal, called active from +8 up or from −8 down
[5] = forskolin-driven CRE-LacZ activity in PC12 – cell-based, CRE-LacZ reporter, forskolin-stimulated, primary screen (AID 1146); settings: luminescence, 4.5 h, higher = more signal, called active from +8 up or from −8 down;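 note: PC12 cells with 6xCRE LacZ reporter stimulated by forskolin 10 µM; beta-galactosidase reporter signal reflecting CREB driven transcription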
[6] = molecular target: Streptavidin (Streptomyces avidinii) (UniProt P22629); test: compounds binding control protein streptavidin – biophysical, small-molecule microarray, 635/667 nm fluorescence, artefact control for SMM compound annotation, primary screen (AID 1147); settings: higher = more signal;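 note: signal reflects streptavidin binding to arrayed compounds as a control protein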
[7] = probe aInhba binding on compound microarray – biochemical, small-molecule microarray, 635/667 nm fluorescence, primary screen (AID 1148); settings: higher = more signal;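 note: score merges 667nm spot fluorescence with signal-to-noise for antibody binding to printed compounds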
[8] = molecular target: Torsin-1A (Homo sapiens) (UniProt O14656); test: TOR1A wild-type binding on microarray – cell lysate, small-molecule microarray, lysate, 635/667 nm, primary screen (AID 1149); settings: COS7 hTOR1A-WT lysate, 635 nm fluorescence, higher = more signal
[9] = molecular target: Torsin-1A (Homo sapiens) (UniProt O14656); test: torsin A mutant lysate binding on microarrays – cell lysate, small-molecule microarray, COS7 lysate, 635/667 nm fluorescence, primary screen (AID 1150); settings: COS7 hTOR1A mutant lysate, 635 nm fluorescence, higher = more signal;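 note: score pools 667 nm emission and signal to noise measuring lysate protein binding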
[10] = system: Sonic hedgehog protein (Shh); test: Sonic hedgehog microarray binding compounds – biochemical, small-molecule microarray, 635/667 nm fluorescence, primary screen (AID 1151); settings: 635 nm fluorescence, higher = more signal;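 note: Shh protein binding to compounds spotted on small-molecule microarray slides; score combines spot fluorescence intensity with signal-to-noise across triplicate slides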
[11] = optical density shifts of acrAB sulA E. coli – strain DRC41, OD650, 48 h, E. coli filamentation inducer project, primary screen (AID 1152); settings: higher = more signal, called active from +8 up or from −8 down;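 note: E. coli MC1000 strain DRC41 lacking acrAB efflux pump and sulA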
[12] = probe aLefty1 binding on compound microarray – biochemical, small-molecule microarray, 635/667 nm fluorescence, primary screen (AID 1153); settings: higher = more signal;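 note: score merges spot fluorescence with signal-to-noise ratio from the scanned slide images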
[13] = plasmodial surface anion channel blockers, osmotic lysis – cell-based, P. falciparum Indochina, OD700, 1 h, primary screen (AID 1154); settings: P. falciparum Indochina infected RBC osmotic lysis, higher = more signal, called active from +8 up or from −8 down
[14] = plasmodial surface anion channel blockers, osmotic lysis – cell-based, P. falciparum Indochina, OD700, 2 h, primary screen (AID 1155);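 note: lysis reports solute entry through the parasite surface anion channel PSAC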; settings: P. falciparum Indochina infected erythrocytes, higher = more signal, called active from +8 up or from −8 down
[15] = changes in parasitized red cell lysis, either direction – P. falciparum Indochina, OD700, 3 h, PSAC antagonist project, primary screen (AID 1156); settings: P. falciparum-infected erythrocytes, osmotic lysis, higher = more signal, called active from +8 up or from −8 down
[16] = plasmodial surface anion channel blockers, osmotic lysis – cell-based, P. falciparum Indochina, OD700, 18 h, primary screen (AID 1157); settings: P. falciparum Indochina infected erythrocytes, osmotic lysis OD700, 18 h; higher = more signal, called active from +8 up or from −8 down
[17] = S6 kinase pathway phospho-S6 level changes – cell-based, A549, cytoblot, luminescence, serum-stimulated, primary screen (AID 1158); settings: 5 h, higher = more signal;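 note: serum-stimulated A549 lung adenocarcinoma cells; signal is phosphorylated S6 detected by cytoblot immunostaining with HRP secondary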
[18] = molecular target: NADPH oxidase 2 (Homo sapiens) (UniProt P04839); test: compounds shifting NOX2 Amplex Red fluorescence – cell-based, HEK293-NOX2, PMA-stimulated, NOX inhibitor project, primary screen (AID 1159); settings: 45 min, higher = more signal, called active from +8 up or from −8 down; note: test concentration not given here
[19] = molecular target: NADPH oxidase 4 (Homo sapiens) (UniProt Q9NPH5); test: compounds shifting NOX4 Amplex Red fluorescence – cell-based, HEK293-NOX4, tetracycline-induced, NOX inhibitor project, primary screen (AID 1160); settings: HEK293-NOX4, Amplex Red H2O2 fluorescence, 45 min; higher = more signal, called active from +8 up or from −8 down
[20] = molecular target: NADPH oxidase 5 (Homo sapiens) (UniProt Q96PH1); test: compounds shifting NOX5 Amplex Red fluorescence – cell-based, HEK293-NOX5, NOX inhibitor project, primary screen (AID 1161); settings: HEK293-NOX5, ionomycin, 45 min, higher = more signal
NADPH oxidase 5 (Homo sapiens), sequence (Q96PH1 whole entry, looked up): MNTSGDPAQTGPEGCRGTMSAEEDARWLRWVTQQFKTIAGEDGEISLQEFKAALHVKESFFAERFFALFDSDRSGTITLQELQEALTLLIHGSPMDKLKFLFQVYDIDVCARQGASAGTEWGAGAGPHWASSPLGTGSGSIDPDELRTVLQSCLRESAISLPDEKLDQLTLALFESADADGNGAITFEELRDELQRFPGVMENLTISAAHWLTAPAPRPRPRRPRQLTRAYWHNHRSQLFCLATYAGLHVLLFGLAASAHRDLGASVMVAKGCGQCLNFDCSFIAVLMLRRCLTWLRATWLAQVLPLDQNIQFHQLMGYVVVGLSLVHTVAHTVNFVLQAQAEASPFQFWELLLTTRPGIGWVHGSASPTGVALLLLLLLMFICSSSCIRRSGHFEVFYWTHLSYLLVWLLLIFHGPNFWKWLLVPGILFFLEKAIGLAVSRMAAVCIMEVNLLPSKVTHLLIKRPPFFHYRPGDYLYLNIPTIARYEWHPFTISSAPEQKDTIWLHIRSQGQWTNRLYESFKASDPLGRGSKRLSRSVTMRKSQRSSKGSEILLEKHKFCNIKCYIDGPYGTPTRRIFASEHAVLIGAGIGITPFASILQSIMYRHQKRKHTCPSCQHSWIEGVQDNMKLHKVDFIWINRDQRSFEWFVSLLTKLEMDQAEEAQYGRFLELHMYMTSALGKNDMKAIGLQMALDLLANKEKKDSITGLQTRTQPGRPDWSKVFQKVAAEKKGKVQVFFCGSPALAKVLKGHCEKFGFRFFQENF

NADPH oxidase 2 (Homo sapiens), sequence (P04839 whole entry, looked up): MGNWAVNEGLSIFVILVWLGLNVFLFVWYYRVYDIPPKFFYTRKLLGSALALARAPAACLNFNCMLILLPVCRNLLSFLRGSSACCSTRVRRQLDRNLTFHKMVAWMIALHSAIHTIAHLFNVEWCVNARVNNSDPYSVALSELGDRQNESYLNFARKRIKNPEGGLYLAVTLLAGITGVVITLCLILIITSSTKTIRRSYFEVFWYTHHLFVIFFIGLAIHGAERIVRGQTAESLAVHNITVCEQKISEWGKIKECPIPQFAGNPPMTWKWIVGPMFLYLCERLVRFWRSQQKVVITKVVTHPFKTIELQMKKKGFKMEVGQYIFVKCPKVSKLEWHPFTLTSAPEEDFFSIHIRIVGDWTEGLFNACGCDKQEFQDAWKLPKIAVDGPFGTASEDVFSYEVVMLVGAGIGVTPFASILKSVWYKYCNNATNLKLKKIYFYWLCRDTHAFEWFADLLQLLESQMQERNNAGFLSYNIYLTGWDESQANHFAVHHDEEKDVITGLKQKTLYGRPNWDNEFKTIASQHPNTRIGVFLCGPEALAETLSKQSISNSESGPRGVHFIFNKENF
Streptavidin (Streptomyces avidinii), sequence (P22629 whole entry, looked up): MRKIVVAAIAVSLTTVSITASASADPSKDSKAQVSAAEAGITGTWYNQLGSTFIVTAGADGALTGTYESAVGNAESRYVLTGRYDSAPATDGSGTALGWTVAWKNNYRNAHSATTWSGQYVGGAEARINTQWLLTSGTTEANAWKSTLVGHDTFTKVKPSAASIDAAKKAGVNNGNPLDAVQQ
NADPH oxidase 4 (Homo sapiens), sequence (Q9NPH5 whole entry, looked up): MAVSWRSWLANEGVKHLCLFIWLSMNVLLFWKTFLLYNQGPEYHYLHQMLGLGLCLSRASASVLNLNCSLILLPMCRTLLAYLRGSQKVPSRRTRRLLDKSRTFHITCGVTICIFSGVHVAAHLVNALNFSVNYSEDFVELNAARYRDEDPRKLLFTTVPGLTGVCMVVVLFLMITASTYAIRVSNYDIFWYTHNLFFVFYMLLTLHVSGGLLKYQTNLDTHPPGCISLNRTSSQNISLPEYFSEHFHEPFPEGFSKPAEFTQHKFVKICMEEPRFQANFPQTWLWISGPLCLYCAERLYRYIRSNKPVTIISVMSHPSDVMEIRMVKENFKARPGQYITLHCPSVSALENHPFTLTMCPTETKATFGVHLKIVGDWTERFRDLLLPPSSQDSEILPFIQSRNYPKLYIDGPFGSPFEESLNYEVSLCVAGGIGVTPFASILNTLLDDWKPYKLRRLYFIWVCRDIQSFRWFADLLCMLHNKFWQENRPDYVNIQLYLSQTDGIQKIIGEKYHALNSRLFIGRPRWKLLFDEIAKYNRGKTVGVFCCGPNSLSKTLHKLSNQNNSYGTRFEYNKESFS
Torsin-1A (Homo sapiens), sequence (O14656 whole entry, looked up): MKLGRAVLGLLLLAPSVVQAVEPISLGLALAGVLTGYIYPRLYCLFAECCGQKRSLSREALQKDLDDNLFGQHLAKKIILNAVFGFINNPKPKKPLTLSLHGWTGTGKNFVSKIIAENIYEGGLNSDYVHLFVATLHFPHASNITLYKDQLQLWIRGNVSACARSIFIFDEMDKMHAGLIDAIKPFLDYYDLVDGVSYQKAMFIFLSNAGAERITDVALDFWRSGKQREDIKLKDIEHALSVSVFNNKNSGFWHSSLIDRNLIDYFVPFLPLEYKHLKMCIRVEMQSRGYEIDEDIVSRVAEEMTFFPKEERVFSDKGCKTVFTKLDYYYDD

| SMILES | composite z-score [1] | z-score [2] | z-score [3] | z-score [4] | z-score [5] | composite z-score [6] | composite z-score [7] | composite z-score [8] | composite z-score [9] | composite z-score [10] | z-score [11] | composite z-score [12] | z-score [13] | z-score [14] | z-score [15] | z-score [16] | z-score [17] | z-score [18] | z-score [19] | z-score [20] |
| --- | --- | --- | --- | --- | --- | --- | --- | --- | --- | --- | --- | --- | --- | --- | --- | --- | --- | --- | --- | --- |
| O=C1C2C=CC(C(O)c3ccc(I)cc3)N(Nc3ccccc3)C2C(=O)N1c1ccccc1 (stereo not given) | 0.478 | -0.167 (inactive) | -0.379 (inactive) | -0.522 (inactive) | 0.32 (inactive) | 1.88 | 0.151 | -0.087 | 0.36 | 0.0756 | -1.11 (inactive) | 0.437 | 6.92 (inactive) | 2.42 (inactive) | -0.166 (inactive) | 1.83 (inactive) | -1.21 | -1.88 (inactive) | -3.86 (inactive) | -2.54 |
| C=C(COC)C(=O)CC[C@H](OC(C)=O)c1ccc(OCCO)cc1 | 0.632 | -3.53 (inactive) | -0.856 (inactive) | 2.77 (inactive) | 1.69 (inactive) | -0.0693 | -0.0675 | 1.2 | 0.647 | 1.85 | 1.5 (inactive) | -0.0984 | 4.92 (inactive) | -1.68 (inactive) | 1.91 (inactive) | -1.85 (inactive) | 0.534 | -2.84 (inactive) | -1.63 (inactive) | -2.22 |
| COCCCNC(=O)[C@@]1(c2ccc([N+](=O)[O-])cc2)CC(=O)N(CC23CC4CC(CC(C4)C2)C3)[C@@H]1c1ccc(CO)cc1I | 0.582 | -5.26 (inactive) | 0.142 (inactive) | -0.825 (inactive) | 0.372 (inactive) | -0.414 | 0.0906 | 0.676 | 0.0661 | 0.636 | -0.355 (inactive) | 0.082 | 24 (active) | 8.65 (active) | 2.5 (inactive) | 2.31 (inactive) | -0.0623 | 2.08 (inactive) | -1.02 (inactive) | -0.233 |
| COC(=O)[C@@]1(Cc2ccc(OC)cc2)[C@H]2c3cc(C(=O)N4CCCC4)n(Cc4ccc(OC(F)(F)F)cc4)c3C[C@H]2CN1C(=O)c1ccccc1 | 0.622 | -3.34 (inactive) | 0.488 (inactive) | -0.565 (inactive) | -0.239 (inactive) | 1.73 | 0.0925 | -1.04 | -0.89 | -1.05 | -1.32 (inactive) | 0.029 | 2.24 (inactive) | 0.453 (inactive) | -0.0152 (inactive) | 1.06 (inactive) | -0.174 | 1.11 (inactive) | 1.56 (inactive) | 2.4 |
| CC(C)CNC(=O)[C@@]1(c2ccc([N+](=O)[O-])cc2)CC(=O)N(C2CCCCC2)[C@@H]1c1ccc(CO)cc1 | 0.335 | -2.21 (inactive) | 0.901 (inactive) | 0.585 (inactive) | 0.142 (inactive) | -0.0755 | -0.153 | 0.442 | 0.0881 | -0.158 | 0.706 (inactive) | 0.164 | 0.879 (inactive) | -0.189 (inactive) | 0.0352 (inactive) | -0.013 (inactive) | 0.358 | 0.382 (inactive) | 0.581 (inactive) | 0.668 |
| CC(C)[C@H]1NC(=O)[C@@]23C(=O)N[C@@H](Cc4ccccc4)C2[C@H](C)[C@@]2(C)O[C@H]2C3/C=C/C/C=C\CNC(=O)[C@H](Cc2ccccc2)NC1=O (stereo not given in full) | 0.566 | -2.56 (inactive) | 1.12 (inactive) | 1.57 (inactive) | -0.513 (inactive) | 0.852 | 0.0528 | 1.3 | 0.629 | 1.96 | -0.306 (inactive) | 0.284 | 1.48 (inactive) | 0.491 (inactive) | 0.137 (inactive) | 0.476 (inactive) | -0.324 | 0.155 (inactive) | 1.05 (inactive) | 1.1 |
| [N-]=[N+]=NCc1ccccc1[C@H]1OC(c2ccc(OCCCO)cc2)=N[C@@]1(Cc1ccccc1)C(=O)NCCN1CCOCC1 | 0.526 | -3.01 (inactive) | -0.206 (inactive) | 1.53 (inactive) | -0.355 (inactive) | 1.13 | 0.555 | 1.03 | 0.604 | 0.502 | 0.694 (inactive) | 0.843 | 28.1 (active) | 22.1 (active) | 3.64 (inactive) | 3.74 (inactive) | -0.281 | 0.0323 (inactive) | 1.93 (inactive) | 1.58 |
| COc1ccc(C(=O)Nc2cccc(CN3C(=O)[C@@]4(O[C@@H](CC(=O)N(CCO)Cc5ccccc5)[C@H]([Si](C)(C)c5ccc(OC)cc5)[C@H]4C)c4ccccc43)c2)cc1 | -0.198 | -4.44 (inactive) | -0.244 (inactive) | 3.3 (inactive) | -0.76 (inactive) | -0.503 | -0.101 | 0.479 | 1.16 | 1.51 | 1.23 (inactive) | -0.443 | 12.3 (active) | 0.833 (inactive) | -0.39 (inactive) | -1.31 (inactive) | 1.58 | 0.306 (inactive) | 0.56 (inactive) | 2.08 |
